PubChem BioAssay (Tox21)
Results filed as inconclusive are left out. Entries that show only a call come without a potency. Where a structure was tested more than once in an assay, its records may differ in their call. Active and inactive are the calls of the source. Unless noted, calls come from the whole dose curve; as a rule, active = well fitted curve in the direction sought with a large enough effect in the repeat runs; inconclusive = weak or mixed curves; inactive = no such curve, though single readings can be large; an effect the other way counts as inactive or inconclusive.

What was measured:
[1] = qHTS assay to identify small molecule antagonists of the retinoid acid receptor (RAR) signaling pathway - cell viability counter screen (AID 1159551); note: nearly all actives have a fitted effect of over 35% in size; note: potency is the fitted concentration of half-maximal effect
How it was run: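 Cytotoxicity counter screen: ATP content quantified by CellTiter-Glo luminescence in C3RL4 cells treated 6 hr at 37 C with compound and retinol (1 uM final). Cells plated at 1,000/well and cultured overnight before dosing.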

[2] = qHTS assay to identify small molecule antagonists of the estrogen related receptor (ERR) signaling pathway from Tox21 library - cell viability counter screen (AID 1224834); note: nearly all actives have a fitted effect of over 30% in size; note: potency is the fitted concentration of half-maximal effect
How it was run: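 CellTiter-Fluor fluorescence, read after 30 min at 37 C, measures viability of ERR cells. Cells plated at 2,000/well and incubated 6 h before pin-tool compound addition, then exposed 17.5 hours at 37 C.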

[3] = biological target: Luciferin 4-monooxygenase (Photinus pyralis) (UniProt P08659); assay: qHTS assay to identify small molecule inhibitors of firefly luciferase (AID 1224835); note: nearly all actives have a fitted effect of over 25% in size; note: potency is the fitted concentration of half-maximal effect
How it was run: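 Biochemical qHTS: compounds run as interplate titrations against purified firefly enzyme, with D-luciferin and ATP each at its KM concentration. Light output recorded by CCD imaging.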

[4] = qHTS assay to identify small molecule agonists of the constitutive androstane receptor (CAR) signaling pathway - cell viability counter screen (AID 1224836); note: nearly all actives have a fitted effect of over 45% in size; note: potency is the fitted concentration of half-maximal effect
How it was run: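 Multiplexed viability check: HepG2-CYP2B6-hCAR cells, 15-point compound dosing, 0.75 uM PK11195 final, 23 h at 37 C, CellTiter-Fluor fluorescence.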

[5] = qHTS assay to identify small molecule antagonists of the constitutive androstane receptor (CAR) signaling pathway - cell viability counter screen (AID 1224837); note: nearly all actives have a fitted effect of over 45% in size; note: potency is the fitted concentration of half-maximal effect
How it was run: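 Cytotoxicity counter-screen: CellTiter-Fluor fluorescence after 23 h compound exposure (15-point qHTS) in double-stable HepG2-CYP2B6-hCAR cells, with 50 nM CITCO added.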

[6] = qHTS assay to identify small molecule antagonists of the estrogen related receptor signaling pathway with the pleiotropic PPARgamma coactivator (PGC) from Tox21 10K library - cell viability counter screen (AID 1224840; active = well fitted cell-killing curve with a large enough effect in the repeat runs, not every such curve was filed as active; note: nearly all actives have a fitted effect of over 40% in size; note: potency is the fitted concentration of half-maximal effect)
How it was run: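 Counter-screen for cytotoxicity: after 17.5 h compound exposure at 37 C, CellTiter-Fluor reagent added to PGC/ERR cells for 30 min and fluorescence read. Cells were seeded at 2,000 per well 6 h before dosing.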

[7] = qHTS assay to identify small molecule agonists of the estrogen related receptor signaling pathway with the pleiotropic PPARgamma coactivator (PGC) from Tox21 10K library (AID 1224842); note: nearly all actives have a fitted effect of over 15% in size
How it was run: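 PGC/ERR reporter cell line, 2,000 cells per well, incubated 6 h at 37 C before 23 nL compound in DMSO was added. After 18 h at 37 C, One-Glo luminescence read following 30 min at room temperature.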

[8] = biological target: Nuclear receptor subfamily 1 group I member 3 (Homo sapiens) (UniProt Q14994); assay: qHTS assay to identify small molecule antagonists of the constitutive androstane receptor (CAR) signaling pathway (AID 1224838);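 note: HepG2 cells stably expressing hCAR with CYP2B6 luciferase reporter stimulated by CITCO; nearly all actives have a fitted effect of over 40% in size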; note: potency is the fitted concentration of half-maximal effect
How it was run: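 Antagonism measured as luciferase signal (ONE-Glo, 30 min, room temperature) in CAR-stimulated cells: HepG2-CYP2B6-hCAR double-stable line exposed 24 hr at 37 C to compound in a 15-point series plus 50 nM CITCO.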

[9] = biological target: Nuclear receptor subfamily 1 group I member 3 (Homo sapiens) (UniProt Q14994); assay: qHTS assay to identify small molecule agonists of the constitutive androstane receptor (CAR) signaling pathway (AID 1224839);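 note: HepG2 cells stably carrying human CAR and a CYP2B6 luciferase reporter; series mostly up to about 92 µM; nearly all actives have a fitted effect of over 15% in size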
How it was run: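 Using human hepatoma HepG2 cells engineered with hCAR and a CYP2B6-2.2kb reporter, 15-concentration compound series were incubated 24 h alongside PK11195 at 0.75 uM final, with luminescence quantified afterwards.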

[10] = qHTS assay to identify small molecule antagonists of the estrogen related receptor signaling pathway with the pleiotropic PPARgamma coactivator (PGC) from Tox21 10K library (AID 1224841; call rule not given here; note: actives are mostly falling curves and most rising ones were filed inactive; nearly all actives have a fitted effect of over 50% in size; note: potency is the fitted concentration of half-maximal effect)
How it was run: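 Luminescence (One-Glo, 30 min at room temperature) after 18 h compound treatment at 37 C of PGC/ERR reporter cells plated at 2,000 cells/well and settled 6 h beforehand.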

[11] = biological target: Thyrotropin receptor (Homo sapiens) (UniProt P16473); assay: qHTS assay to identify small molecule agonists of the thyroid stimulating hormone receptor (TSHR) signaling pathway (AID 1224843; calls by dose curve; note: nearly all actives have a fitted effect of over 45% in size)
How it was run: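 Agonist-mode screen: TSHR HEK293 cells received test chemicals for half an hour at room temperature, then HTRF cAMP detection reagents for one hour prior to fluorescence measurement. Each chemical ran as a 15-concentration series, triplicated.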

[12] = qHTS assay to identify small molecule agonists of the hypoxia (HIF-1) signaling pathway - cell viability counter screen (AID 1224844; calls by dose curve; note: nearly all actives have a fitted effect of over 50% in size; note: potency is the fitted concentration of half-maximal effect)
How it was run: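 Cytotoxicity measured by CellTiter-Glo ATP luminescence in the wells also read for beta-lactamase signal. Cells were HRE-bla ME-180 (2,000/well, 0.5% dialyzed FBS), exposed to compounds for 17 h at 37C.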

[13] = qHTS assay to identify small molecule agonists of the retinoic acid receptor (RAR) signaling pathway (AID 1159553)
How it was run: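 Luminescence was measured 30 min after luciferase reagent addition at room temperature. Before that, C3RL4 reporter cells (1,000 per well, plated overnight) were treated with compound for 6 hr at 37 C and 5% CO2.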

Chain of Luciferin 4-monooxygenase (Photinus pyralis) (P08659 whole entry, looked up): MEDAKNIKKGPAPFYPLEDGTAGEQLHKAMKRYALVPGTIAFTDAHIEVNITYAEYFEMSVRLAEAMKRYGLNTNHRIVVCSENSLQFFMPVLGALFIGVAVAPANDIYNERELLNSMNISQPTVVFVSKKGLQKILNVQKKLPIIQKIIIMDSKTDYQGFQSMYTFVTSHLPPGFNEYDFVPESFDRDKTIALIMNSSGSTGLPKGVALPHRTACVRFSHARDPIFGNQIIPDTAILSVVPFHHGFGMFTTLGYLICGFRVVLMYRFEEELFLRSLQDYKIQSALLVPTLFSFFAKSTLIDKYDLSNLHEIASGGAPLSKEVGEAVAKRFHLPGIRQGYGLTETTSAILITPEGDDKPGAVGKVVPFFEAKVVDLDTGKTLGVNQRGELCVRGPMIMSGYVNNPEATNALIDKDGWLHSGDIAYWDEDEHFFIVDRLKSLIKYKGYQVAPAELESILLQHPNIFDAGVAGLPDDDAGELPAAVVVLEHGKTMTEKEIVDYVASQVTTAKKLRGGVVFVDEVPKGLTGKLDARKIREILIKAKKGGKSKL
Chain of Thyrotropin receptor (Homo sapiens) (P16473 whole entry, looked up): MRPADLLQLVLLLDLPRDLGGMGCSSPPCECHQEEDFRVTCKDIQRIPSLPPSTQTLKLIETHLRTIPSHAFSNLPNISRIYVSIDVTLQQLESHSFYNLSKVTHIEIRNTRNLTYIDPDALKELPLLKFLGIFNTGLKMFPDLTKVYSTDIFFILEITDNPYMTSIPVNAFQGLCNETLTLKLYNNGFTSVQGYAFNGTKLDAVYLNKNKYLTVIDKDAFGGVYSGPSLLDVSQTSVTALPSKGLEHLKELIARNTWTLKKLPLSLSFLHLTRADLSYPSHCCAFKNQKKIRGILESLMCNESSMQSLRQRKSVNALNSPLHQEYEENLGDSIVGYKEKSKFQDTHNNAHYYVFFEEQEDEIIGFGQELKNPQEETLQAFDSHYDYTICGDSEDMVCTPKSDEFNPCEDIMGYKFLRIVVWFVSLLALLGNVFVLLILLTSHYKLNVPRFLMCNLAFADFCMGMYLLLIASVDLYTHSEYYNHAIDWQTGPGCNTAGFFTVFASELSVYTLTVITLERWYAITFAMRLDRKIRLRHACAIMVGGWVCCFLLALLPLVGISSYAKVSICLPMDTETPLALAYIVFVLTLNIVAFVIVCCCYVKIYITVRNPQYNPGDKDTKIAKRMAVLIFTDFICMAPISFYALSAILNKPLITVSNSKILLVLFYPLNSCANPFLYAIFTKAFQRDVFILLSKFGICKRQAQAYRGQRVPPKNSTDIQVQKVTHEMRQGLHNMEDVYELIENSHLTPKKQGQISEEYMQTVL
Chain of Nuclear receptor subfamily 1 group I member 3 (Homo sapiens) (Q14994 whole entry, looked up): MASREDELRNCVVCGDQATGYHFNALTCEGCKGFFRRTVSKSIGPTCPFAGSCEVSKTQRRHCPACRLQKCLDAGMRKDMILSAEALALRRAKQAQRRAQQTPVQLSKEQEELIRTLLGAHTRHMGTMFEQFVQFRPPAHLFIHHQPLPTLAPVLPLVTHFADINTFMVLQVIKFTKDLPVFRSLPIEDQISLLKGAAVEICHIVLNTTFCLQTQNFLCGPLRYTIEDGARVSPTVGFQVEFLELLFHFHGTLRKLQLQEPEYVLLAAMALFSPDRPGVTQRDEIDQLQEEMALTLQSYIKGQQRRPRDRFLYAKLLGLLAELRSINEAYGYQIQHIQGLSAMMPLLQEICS

| Structure (SMILES) | Potency [1] | Potency [2] | Potency [3] | Potency [4] | Potency [5] | Potency [6] | Potency [7] | Potency [8] | Potency [9] | Potency [10] | Potency [11] | Potency [12] | Potency [13] |
| --- | --- | --- | --- | --- | --- | --- | --- | --- | --- | --- | --- | --- | --- |
| COc1ccc(N)cc1N | inactive | 31.6 µM (active) | 41.2 µM (active) | 63.1 µM (active) | 70.8 µM (active) | 28.2 µM (active) and inactive | inactive | – | – | – | – | – | – |
| CC(Cc1ccc(C(C)(C)C)cc1)CN1C[C@@H](C)O[C@@H](C)C1 (some centres undefined) | inactive | inactive | inactive | inactive | inactive | inactive | – | inactive | inactive | inactive | – | – | – |
| C[C@]12CC[C@@H]3c4ccc(OC(=O)N(CCCl)CCCl)cc4CC[C@H]3[C@@H]1CC[C@@H]2O | inactive | inactive | inactive | inactive | inactive | – | inactive | inactive | inactive | – | inactive | inactive | – |
| O=[N+]([O-])c1cc(C(F)(F)F)c(Cl)c([N+](=O)[O-])c1Cl | 48.6 µM (active) | 54.5 µM (active) | 79.6 µM (active) | 43.3 µM (active) | 27.3 µM (active) | 48.6 µM (active) | inactive | – | – | – | – | 7.76 µM (active) | – |
| CC1(C)C(/C=C(\Cl)C(F)(F)F)C1C(=O)OC(C#N)c1cccc(Oc2ccccc2)c1 (centres undefined) | inactive | inactive | inactive | inactive | inactive | – | – | – | inactive | – | inactive | inactive | – |
| Oc1ccc(I)cc1 | inactive | inactive | inactive | inactive | inactive | inactive | – | inactive | inactive | – | inactive | inactive | – |
| C=COCCCl | inactive | inactive | inactive | inactive | inactive | inactive | inactive | inactive | inactive | inactive | inactive | inactive | – |
| CN(CCCC(=O)c1cccnc1)N=O | inactive | inactive | inactive | inactive | inactive | inactive | – | inactive | inactive | – | inactive | inactive | – |
| BrCBr | inactive | inactive | inactive | inactive | inactive | – | – | inactive | inactive | – | inactive | inactive | – |
| S=C(SSC(=S)N1CCCCC1)N1CCCCC1 | inactive | 0.531 µM (active) | 1.74 µM (active) | 0.841 µM (active) | 0.335 µM (active) | – | inactive | – | inactive | – | inactive | 0.338 µM (active) | – |
| CN(C)S(=O)(=O)N(SC(F)(Cl)Cl)c1ccccc1 | 48.6 µM (active) | 30.6 µM (active) | 35.6 µM (active) | 30.6 µM (active) | 27.3 µM (active) | 24.3 µM (active) | – | 21.7 µM (active) | inactive | – | – | 19.5 µM (active) | – |
| CC(=[OH+])/C=C(/C)[O-].CC(=[OH+])/C=C(\C)[O-].CC(=[OH+])/C=C(\C)[O-].[Fe] | inactive | inactive | 39.9 µM (active) | inactive | inactive | inactive | – | – | – | – | – | – | – |
| ClCc1ccc(Cl)cc1Cl | inactive | inactive | inactive | inactive | inactive | inactive | – | inactive | inactive | – | inactive | inactive | – |
| [Hg+2].[I-].[I-] | 10.9 µM (active) | 6.86 µM (active) | 4.48 µM (active) | 34.4 µM (active) | 30.6 µM (active) | 4.33 µM (active) | – | 30.6 µM (active) | inactive | – | – | 1.95 µM (active) | – |
| ClC(Cl)=C(Cl)Cl | inactive | inactive | inactive | inactive | inactive | – | – | inactive | inactive | – | inactive | inactive | – |
| C[C@@H]1O[C@@H](O[C@@H]2C=C3CC[C@@H]4[C@H](CC[C@]5(C)[C@@H](c6ccc(=O)oc6)CC[C@]45O)[C@@]3(C)CC2)[C@H](O)[C@H](O)[C@H]1O | inactive | 0.0298 µM (active) | inactive | 0.119 µM (active) | – | – | inactive | 0.0841 µM (active) | inactive | 0.0237 µM (active) | – | – | inactive |
| CC(C)[C@H](C(=O)O[C@H](C#N)c1cccc(Oc2ccccc2)c1)c1ccc(Cl)cc1 | inactive | inactive | inactive | inactive | inactive | – | – | – | – | – | – | – | – |
